# High-throughput results: PubChem, National Center for Advancing Translational Sciences (NCATS)
# SMN2 splice up – qHTS Assay for Enhancers of SMN2 Splice Variant Expression. HEK293 SMN2-luciferase splicing reporter, luminescence, 30-36 h. Potency, µM (doses to about 46.1 µM), for the others: top-dose activity change, positive = activation, usual class: activators. 210,000 tested, 2.8% active. AID 1458, 2008; note: % of control where 0% means no effect; nearly all actives have a fitted effect of over 55% in size
#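 HEK293 cells carry an SMN2 minigene-luciferase reporter in which exon 7 inclusion puts luciferase in frame. Cells were seeded at 2000 cells/well, attached for 10-12 hours, then exposed to compounds for 30-36 hours at 37C before ONE-Glo luminescence.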
# Rab9 promoter act – qHTS Assay for Rab9 Promoter Activators; Huh7 Rab9 promoter-luciferase reporter, luminescence, 24 h; Potency, µM (top dose mostly 9.22 µM), without a hit: top-dose activation, negative = inhibition, actives largely listed as activators; 320,000 tested, 2.8% active; note: % of control where 0% means no effect; nearly all actives have a fitted effect of over 60% in size
#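 Stable Rab9-luc Huh7, 1500 cells/well, 2 h settle; cmpd in DMSO, 24 h, 37 °C/5% CO2; luciferase reagent 10 min RT; luminescence.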
# Luc counter – Counterscreen for Luciferase (Kinase-Glo TM) Inhibition; 200,000 tested, 0.28% active; AID 1379, 2008; Potency, µM (highest dose often 38.3 µM), for inactives: at the highest dose activity change, negative = inhibition, most hits filed as inhibitors; Kinase-Glo luciferase, ATP luminescence, 8 min; note: % is set by controls: 0 for no effect and ±100 for the full control effect; nearly all actives have a fitted effect of over 60% in size
#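 Light output from Kinase-Glo luciferase with luciferin and 10 uM ATP in 50 mM imidazole pH 7.2, KCl, MgCl2, Tween 20, BSA; compound pin-delivered, 8-min ambient incubation, then luminescence read.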
# NPC1 promoter act – qHTS Assay for NPC1 Promoter Activators | Huh7 NPC1 promoter luciferase reporter, 24 h | Potency, µM (doses to about 9.22 µM), without a hit: at the top dose activation, hits mostly activators | 320,000 tested, 2.4% active | AID 485313, 2010; note: % of control where 0% means no effect; nearly all actives have a fitted effect of over 60% in size
#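 Huh7 cells stably carrying NPC1 promoter–luciferase, plated in Opti-MEM with 10% FBS for 2 h, were exposed to compound in DMSO for 24 h at 37 °C; luciferase reagent was added for 10 min and luminescence read.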
# ELG1 genotox – qHTS screen for small molecules that induce genotoxicity in human embryonic kidney (HEK293T) cells expressing luciferase-tagged ELG1. Potency, µM (top dose mostly 46 µM), for the others: at the highest dose activity change, positive = activation, usual class: activators. HEK293T ELG1-luciferase reporter, luminescence, 16 h. 330,000 tested, 1.3% active; note: % of control where 0% means no effect; nearly all actives have a fitted effect of over 60% in size
#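 Reporter readout depends on ELG1 protein level, which increases with genetic stress. After 16 hr compound exposure at 37 °C, luciferase activity was quantified using ONE-Glo.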
# FLuc modulator – qHTS profiling assay for firefly luciferase inhibitor/activator using purifed enzyme and Km concentrations of substrates (counterscreen for miR-21 project); Luciferin 4-monooxygenase (Photinus pyralis), P08659; purified FLuc, Km substrates, luminescence inhibition; Potency, µM (series often up to 57.5 µM), without a hit: at the highest dose activity change, negative = inhibition, usual class: inhibitors; 360,000 tested, 6.9% active; AID 588342, 2011;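 note: plate controls were vehicle for no effect and reference inhibitor for full effect; nearly all actives have a fitted effect of over 55% in size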
# Target sequence (P08659 whole entry, looked up): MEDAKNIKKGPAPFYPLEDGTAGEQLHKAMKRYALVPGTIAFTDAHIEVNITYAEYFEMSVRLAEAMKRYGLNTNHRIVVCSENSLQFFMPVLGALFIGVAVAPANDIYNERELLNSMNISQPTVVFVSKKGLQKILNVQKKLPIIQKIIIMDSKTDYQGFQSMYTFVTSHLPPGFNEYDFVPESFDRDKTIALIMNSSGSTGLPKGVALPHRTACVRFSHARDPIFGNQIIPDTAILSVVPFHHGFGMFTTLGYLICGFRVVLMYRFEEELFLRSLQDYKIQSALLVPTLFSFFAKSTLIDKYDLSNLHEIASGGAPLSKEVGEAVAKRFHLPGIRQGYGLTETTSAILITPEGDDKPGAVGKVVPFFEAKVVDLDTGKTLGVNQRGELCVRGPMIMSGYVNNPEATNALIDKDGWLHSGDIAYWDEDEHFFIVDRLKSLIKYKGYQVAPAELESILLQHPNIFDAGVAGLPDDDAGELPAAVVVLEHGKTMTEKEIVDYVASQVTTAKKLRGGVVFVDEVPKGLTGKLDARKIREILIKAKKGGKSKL
#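 Biochemical qHTS of compounds, final roughly 60 µM downward over six points, against 10 nM purified firefly luciferase using Km concentrations of substrates (10 uM D-luciferin, 10 uM ATP) in Tris acetate pH 7.5 buffer; luminescence output.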
# * marks the source's active call; other numbers are inactive results; ? = inconclusive; . = no result given; [ ] = remark or other dose. Shown are actives, neighbours in structure and some others; about 7.5% of the full set was active somewhere. Calls come from the whole dose curve; as a rule, active = well fitted curve in the direction sought with a large enough effect; inconclusive = small, poorly fitted or top-dose-only effect, or another doubt; inactive = no such curve, though single readings can be large; an effect the other way counts as inactive or inconclusive. Potency is the fitted concentration of half-maximal effect.
SMILES,SMN2 splice up,Rab9 promoter act,Luc counter,NPC1 promoter act,ELG1 genotox,FLuc modulator
COC(=O)CC1C(=O)NCCN1C(=O)c1cc([N+](=O)[O-])ccc1Cl (stereo not given),.,-3%,.,2%,1%,5%
COc1ccc(/C=C/C(=O)c2nc3ccccc3n2CC(=O)c2ccc(OC)cc2)cc1,10%,-5%,-3%,-3%,-7%,9.5µM*
CC(C)(C)C(=O)Nc1cccc(-c2nc3ccccc3[nH]2)c1,29%,5%,-3%,11%,0%,15µM*
N/C(=N\OC(=O)CCCc1ccccc1)c1ccc(Br)cc1,.,-9%,.,-4%,15%,5%
Cc1ccc2sc(NC(=O)c3ccc4c(c3)OCCO4)nc2c1C,.,.,.,.,.,2.7µM*
CCCC(=O)Nc1nc(-c2ccccc2)ns1,?,?,-2%,?,25%,17µM*
COC(=O)c1c(NC(=O)c2ccccc2C(=O)O)sc2c1CCCC2,12%,.,.,.,.,12µM*
Nc1nn(-c2ccccc2)nc1C(=O)OCc1ccccc1Br,-1%,.,.,.,.,?
COc1cc2c(cc1OC)-c1cc(NC3CC3)nc(=O)n1CC2,14µM*,3%,0%,-2%,?,3%
CCc1ccc(NC(=O)Cn2ccn(-c3ccc(C)c(C)c3)c(=O)c2=O)cc1,.,.,.,.,.,-1%
Cc1cc(C)n2nc(SCc3nnc(SCc4ccccc4C)s3)nc2n1,-23%,-2%,0%,0%,-6%,?
Fc1cccc(CSc2nc3ncccc3[nH]2)c1,16%,?,-10%,24%,-1%,?
CNc1ccc(Br)cc(C(=O)/C=C/c2cccc(OC)c2OC)c1=O,.,-5%,-5%,-1%,-13%,?
CC(C)(C)C1CCc2onc(C(=O)NC3CCCC3)c2C1 (stereo not given),-33%,-5%,-2%,1%,-1%,3%
CCOc1nc(-c2ccccc2)ccc1-c1noc(-c2cccs2)n1,1%,6%,3%,9%,-1%,?
COc1ccc(OCC(=O)Nc2c3c(nn2-c2ccccc2)CS(=O)(=O)C3)cc1,.,-3%,.,2%,-1%,-7%
Cc1nc(-c2ccc(C(=O)Nc3ccc(F)cc3)cc2)cs1,8%,?,?,?,21µM*,0.76µM*
CCCn1c(SCc2nc(-c3ccccc3C)no2)nnc1-c1ccc(Cl)cc1,2%,.,.,.,.,-3%
CCCCN(CCCC)C(=S)N/N=C/c1c(C)[nH]n(-c2ccccc2)c1=O,-75%,-9%,1%,-8%,-7%,-3%
O=C(COC(=O)C1=COCCO1)Nc1ccc(Br)cc1Br,.,.,.,.,3%,.
Cc1cccc(Nc2nnc(SCc3cn4ccsc4n3)s2)c1,-9%,-1%,-9%,1%,3%,17µM*
CC(C)(C)c1ccc(C(=O)N2CCC(C(=O)NCC3CCCO3)CC2)cc1 (stereo not given),11µM*,?,0%,28%,8%,?
COc1ccc(Cn2c(SCc3ccc(C(=O)NCCc4ccccc4)cc3)nc3cccnc32)cc1,-8%,.,.,.,.,-16%
C=CCNC(=S)NNC(=O)COc1ccc(Br)cc1,1%,-4%,0%,3%,0%,-17%
COc1cccc(NC(=O)CSc2nnc(COc3ccc4c(c3)CCCC4)o2)c1,1%,1%,-2%,12%,-1%,21µM*
SMILES,SMN2 splice up,Rab9 promoter act,Luc counter,NPC1 promoter act,ELG1 genotox,FLuc modulator
O=C1c2ccccc2NC(c2ccc(-c3ccc(Br)cc3)o2)N1O (stereo not given),-57%,-4%,7%,-6%,-6%,2%
COc1ccc(/C=c2\s/c(=C/C(=O)c3ccc(C)cc3)[nH]c2=O)cc1OC,-13%,3%,0%,-1%,-4%,11µM*
COc1ccccc1NC(=O)c1cc(S(=O)(=O)N2CCCC2)cn1C,.,-2%,.,-3%,4%,-1%
O=C(/C=C/c1ccc(Cl)cc1)N1CCOCC1,.,?,.,?,-6%,27µM*
CC(=O)N(Cc1cccnc1)c1nc2c(C)cc(C)cc2s1,.,.,.,.,.,-16%
COc1ccc(-n2nc(C(=O)NCC(=O)N3CC(C)CC(C)C3)c3ccccc3c2=O)c(OC)c1 (stereo not given),.,-1%,.,1%,0%,?
Cc1cccc(Oc2ccc(NC(=O)c3ccccc3C(=O)O)cc2)c1,.,-5%,.,2%,5%,21µM*
Cc1cccc(/C(N)=N/OC(=O)C23CC4CC(CC(C4)C2)C3)c1,-30%,?,-6%,19%,?,4.3µM*
Cc1ccc(C(=O)NNC(=S)Nc2cccc3ccccc23)s1,.,28%,.,1%,4%,11µM*
COc1cc(OC)cc(C(=O)Nc2cc(-c3cn4cccnc4n3)ccc2C)c1,6%,-7%,2%,1%,6%,?
CCCCSCCCNC(=O)c1cn(CC)c2ccc(S(=O)(=O)N(C)C3CCCCC3)cc2c1=O,-4%,.,.,.,.,-18%
Cc1cccc(NC(=O)N2CCCCCC2)c1,.,?,.,25%,?,?
O=C(Nc1ccc2ccccc2c1)c1cccc(F)c1,.,0.71µM*,.,1.3µM*,?,2.1µM*
Cc1nnc(SC(C)C(=O)Nc2ccc3c(c2)OCCO3)s1 (stereo not given),22%,-2%,2%,1%,5%,?
Clc1ccc2nc(-c3ccccc3)cn2c1,.,0.4µM*,.,0.4µM*,0.92µM*,0.48µM*
COc1cc(-c2nc3ccc(C)cn3c2Nc2ccc3c(c2)OCCO3)ccc1O,?,0%,17%,1%,4%,21µM*
O=C(CSc1nnc(-c2ccccc2Cl)o1)Nc1ccc2c(c1)OCCO2,14µM*,?,-2%,29%,?,?
Cc1c(O)ccc(/C=N/Nc2ncccc2[N+](=O)[O-])c1O,.,3.2µM*,.,0.56µM*,2.6µM*,1.1µM*
COc1ccc(-c2cn3c(n2)sc2cc(C(=O)NCCCN4CCCCCC4)ccc23)cc1,.,.,.,.,.,-8%
COc1ccc(C(=O)Nc2nnc(SCC(=O)NC3CCCC3)s2)c(OC)c1,.,0.1µM*,.,0.1µM*,2.9µM*,0.54µM*
Cc1cc(C)nc(NC(=NCCc2c[nH]c3ccccc23)NC(=O)c2ccco2)n1,-14%,-3%,0%,9%,-24%,0%
O=C(NC1CCCCC1)c1ccc(Cn2c(SCc3ccccc3F)nc3cccnc32)cc1,.,.,.,.,.,8.5µM*
O=C(O)Cc1ccc2sc(-c3ccccc3)nc2c1,21%,21%,?,14%,8%,19µM*
O=C(Nc1cc2c(cc1Br)OCCO2)c1ccco1,13µM*,30%,-8%,23%,?,24µM*
O=[N+]([O-])CC(=Nc1ccc(Cl)cc1)N/N=C\c1oc(O)c2ccccc12,10%,?,-3%,?,11%,12µM*
CC(C)(C)c1ccc(-c2cc(C(=O)NNC(=O)Nc3ccccc3)c3ccccc3n2)cc1,14µM*,21%,-10%,?,?,0.48µM*
